High-throughput results: PubChem, National Center for Advancing Translational Sciences (NCATS)
Shown are actives, neighbours in structure and some others; about 4.7% of the full set was active somewhere.
D1 antag: Antagonist of Human D 1 Dopamine Receptor: qHTS | D(1A) dopamine receptor (Homo sapiens), P21728 | HEK293 TREx D1 cells, calcium flux, dopamine EC80; stronger effect = lower value | activity change, negative = inhibition, % at 10 µM | 360,000 tested, 3.2% active; in the data active means activity change below about -30%; further: on the % scale 0 is the no-effect control and ±100 the full control effect
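Kinetic fluorescence of a calcium dye serves as the read-out. D1-expressing Hek293 Trex cells, induced overnight at 30 C, are exposed to compound for 180 s before an EC80 dopamine addition, then read 180 s further.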
D1 agonist: Allosteric Agonists of the Human D1 Dopamine Receptor: qHTS; D(1A) dopamine receptor (Homo sapiens), P21728; HEK293 T-REx D1 cells, calcium flux, agonist mode; activation, % at 2 µM; 360,000 tested, 1% active; AID 504660, 2011; further: 0% is about no effect
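Agonism was scored from calcium flux recorded over 180 s (1 read/s) after pintool compound addition, following a 10-cycle baseline. Cells were inducible force-coupled HEK293 TREx D1, plated overnight at 30 C and loaded with no-wash calcium dye.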
TRHR enhancer: qHTS for Small Molecule Agonists and Allosteric Enhancers of Human TRH Receptor: Primary Screen for Enhancers; TRHR cells, fluo-8 calcium fluorescence, EC20 TRH enhancement; 360,000 tested, 0.66% active; enhancement, % at 2 µM; in the data active means enhancement above about 30%; further: 0% is about no effect
Target sequence (P34981 whole entry, looked up): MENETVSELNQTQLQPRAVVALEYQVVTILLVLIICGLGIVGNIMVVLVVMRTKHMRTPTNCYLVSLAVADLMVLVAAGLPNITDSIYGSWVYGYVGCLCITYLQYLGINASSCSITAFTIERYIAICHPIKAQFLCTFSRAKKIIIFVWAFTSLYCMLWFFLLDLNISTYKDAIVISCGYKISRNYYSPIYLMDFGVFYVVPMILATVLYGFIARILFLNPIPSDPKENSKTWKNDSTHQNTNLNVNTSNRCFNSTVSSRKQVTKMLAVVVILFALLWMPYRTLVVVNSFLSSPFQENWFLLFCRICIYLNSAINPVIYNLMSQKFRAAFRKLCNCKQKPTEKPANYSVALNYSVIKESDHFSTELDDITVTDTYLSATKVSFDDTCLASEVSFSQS
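TRHR-expressing cells loaded with fluo-8 calcium dye were read kinetically (ex 480/em 530) during compound addition, then stimulated with an EC20 of TRH (10 nM final). Enhancement of the Gq-mediated intracellular calcium response was scored.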
D1 potentiator: Potentiators of Human D1 Dopamine Receptor: qHTS; D(1A) dopamine receptor (Homo sapiens), P21728; HEK293 TREx D1 cells, calcium flux, dopamine EC20 potentiation; potentiation, % at 10 µM; 360,000 tested, 0.036% active; AID 504651, 2011; in the data active means potentiation above about 30%; further: 0% is about no effect
TRHR ag: qHTS for Small Molecule Agonists and Allosteric Enhancers of Human TRH Receptor: Primary Screen for Agonists | TRHR cells, calcium flux fluo-8, FDSS agonist mode | activation, % at 2 µM | 360,000 tested, 0.18% active; further: 0% is about no effect
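TRHR-expressing cells, plated overnight in medium with 10% serum, were loaded with fluo-8 calcium dye at room temperature. After a 10 s baseline, library compound was pin-added and calcium release was recorded kinetically (ex 480/em 530) as agonist response.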
An asterisk follows results filed as active. Unless noted, no stated cut-off is given here; in the data, active means activation above about 30%; inactive means the rest.

SMILES	D1 antag	D1 agonist	TRHR enhancer	D1 potentiator	TRHR ag
CC(C)(C)c1ccc(C(=O)NCCCN2CCN(CCCNC(=O)c3ccc(C(C)(C)C)cc3)CC2)cc1	-30.3*	24.4	7.0	-7.4	0.7
CCC(=O)c1ccc(OC(=O)Cc2ccc(OC)cc2)cc1	-33.2*	1.9	37.6*	-8.8	1.3
COc1ccc(C(=O)Nc2ccc3c(c2)N(C2CCCC2)C(=O)c2ccccc2S3)cc1OC	8.5	0.6	1.6	3.8	0.8
CCOc1ccc(Nc2c(S(=O)(=O)c3ccc(Cl)cc3)cnc3ccc(OCC)cc23)cc1	11.9	4.0	-13.2	0.8	0.3
CCc1sc(C(=O)NCCc2ccc(S(N)(=O)=O)cc2)cc1C	3.6	2.6	12.9	-8.2	-0.8
COc1ccc(NC(=O)CN2C(=O)C(C)(C)c3ccccc32)cc1Cl	-50.2*	4.0	-0.5	-0.6	0.2
Nc1nnc(SCC(=O)Nc2ccc(N3CCOCC3)c(Cl)c2)s1	-36.6*	8.7	12.6	-1.1	-2.2
Fc1ccc(C(CCNCc2ccccn2)c2ccc(Cl)cc2)cc1 (configuration not stated)	16.6	66.5*	5.6	18.9	2.6
O=C1CC(c2nc3ccccc3n2CCC2CCCCC2)CN1c1ccccc1Cl (configuration not stated)	8.9	8.0	-1.9	2.5	-1.2
COc1ccc(Br)cc1C1CC(=O)N2CN(C)CSC2=C1C#N (configuration not stated)	-7.0	2.5	-3.5	-8.3	0.0
c1ccc(-c2c(-c3ccccc3)n(Cc3ccco3)c3ncnc(NCCCn4ccnc4)c23)cc1	0.5	51.8*	7.9	7.0	-0.7
CC(=O)N1c2ccccc2C(=O)C1N1CCN(c2ccccc2F)CC1 (configuration not stated)	10.4	2.9	-0.4	-3.1	-0.2
Cc1coc2cc3oc(=O)c(CCC(=O)NCc4ccc(Cl)cc4)c(C)c3cc12	-13.8	4.4	-0.6	-1.2	0.3
COc1ccc(OC)c(/C=C2\SC(=S)N(C(C(=O)O)c3ccccc3)C2=O)c1 (configuration not stated)	-2.4	35.1*	4.1	-2.3	-0.8
COc1ccc2c(c1)cc(C(=O)N[C@@H](CCSC)C(=O)N1CCC[C@H]1C(=O)O)n2C	-15.8	3.1	-5.1	-8.8	-0.7
CCOc1cc(/C=N/NC(=O)CSc2nncn2C)ccc1OCC(N)=O	17.3	4.5	2.4	5.0	0.4
NS(=O)(=O)c1ccc(Nc2nc(-c3ccc4ccccc4c3)cs2)cc1	-10.1	6.9	1.9	-4.0	1.4
O=c1[nH]ncc2c3ccccc3n(Cc3ccc(F)cc3)c12	-0.9	1.7	7.8	0.6	-0.2
O=c1c(Cl)c(Cl)cnn1Cc1nnc(-c2ccccc2Br)o1	-24.0	235.9*	39.0*	18.9	1.0
CCc1nc2nc(C)c(NS(=O)(=O)c3ccc(C(C)(C)C)cc3)c(=O)n2[nH]1	-72.3*	-0.5	6.9	-0.2	0.5
CCCOC(=O)CCCN1C(=O)/C(=C2\SC(=S)N(CCCC(=O)OCCC)C2=O)SC1=S	-16.5	8.8	-2.3	2.5	1.4
CCN1CCN(CCCNC(=O)c2cc3c(s2)-c2ccccc2OC3)CC1	41.3	-0.1	-5.8	-12.6	-0.1
O=C(CCSc1ccc(Cl)cc1)c1ccco1	-9.3	2.4	-2.3	-6.2	-0.7
Cc1ccc2c(c1)C(=O)OC(C(=O)Nc1ccc(C(=O)O)cc1)C2 (configuration not stated)	-5.7	1.7	-1.6	1.8	1.1
O=C(Nc1ccccc1C(=O)N/N=C/c1ccncc1)c1ccccc1	-31.8*	3.4	0.4	-11.2	0.3
SMILES	D1 antag	D1 agonist	TRHR enhancer	D1 potentiator	TRHR ag
Cc1ccn2c(Nc3ccc4c(c3)OCO4)c(-c3ccc(N(C)C)cc3)nc2c1	4.3	-2.1	0.4	1.9	-0.7
Cc1ccc(N2CCN(C(=O)CCc3nc4ccccc4[nH]3)CC2)c(C)c1	-34.7*	5.8	-13.4	1.9	0.4
Cc1cc2c(cc1S(=O)(=O)Nc1cccc(Cl)c1C)OCCN2C	0.2	0.1	0.0	2.5	-0.3
CCC1(CC)NC(=O)N(CC(=O)OCC(=O)Nc2ncc(Cl)cc2Cl)C1=O	-64.3*	0.6	8.9	-15.7	-0.3
O=C(c1ccc(Br)s1)N1CCN(Cc2ccc3c(c2)OCO3)CC1	-34.9*	0.1	-2.2	-4.2	-0.6
Cc1ccccc1C(=O)N1CCCC(N2CCN(Cc3ccc4c(c3)OCO4)CC2)C1 (configuration not stated)	-51.5*	2.1	-4.0	-8.7	-0.1
O=S(=O)(Nc1cccc2c1CCCC2)c1cccc(C(F)(F)F)c1	-9.1	5.7	-7.1	1.9	-2.1
Cc1cccc(NC(=O)Nc2cccs2)c1C	-2.7	4.9	12.0	-3.4	1.1
CCCCN(C)C(=O)C1CCCN(c2ncnc3onc(-c4ccc(F)cc4)c23)C1 (configuration not stated)	12.2	0.5	5.1	-4.6	-1.0
Cc1cc2c(s1)c1cnn(Cc3c(Cl)cccc3Br)c(=O)c1n2C	20.0	-0.1	-1.2	4.8	0.7
CCC(=O)N1CC2(CC(c3cccc(NC(=O)COc4ccc(Cl)cc4)c3)=NO2)C[C@@H]1C(N)=O (some centres not stated)	-53.1*	3.1	0.0	6.0	-0.1
COc1cc2[nH]c(=O)n(CCC(=O)NCCCN3CCN(c4ccccc4F)CC3)c(=O)c2cc1OC	-42.4*	2.1	-3.0	-8.8	-0.2
O=C(CCc1ccc(S(=O)(=O)N2CCOCC2)cc1)OCc1nc2ccccc2s1	-8.8	33.3*	-9.0	2.1	-0.7
Cc1ccc(-n2nnnc2SCC(=O)Nc2ccc(N3CCN(C)CC3)cc2)c(C)c1	-60.5*	13.0	-2.6	-7.1	-0.5
COc1ccc(-c2ccc(CNc3ccc4[nH]c(=O)[nH]c4c3)o2)cc1Cl	-52.0*	7.3	5.3	-1.9	-0.8
C/C(=N\Nc1ccc([N+](=O)[O-])cc1)c1ccc2c(c1)OCO2	-38.3*	37.7*	-3.0	-3.5	11.8
Cc1cc(C)cc(Nc2cc(C(=O)NC3CCC(C)CC3)c3ccccc3n2)c1 (configuration not stated)	8.3	1.7	33.1*	-2.0	0.4
C=CCNC(=S)Nc1ccc2nsnc2c1	-89.5*	7.4	-2.9	-4.1	0.5
Cc1ccc(NC(=S)NCc2ccc3c(c2)OCO3)cc1C	-0.3	8.8	-5.4	6.4	1.3
Cc1ccc(C)c(S(=O)(=O)N2CCCOC2CNC(=O)C(=O)NCc2ccccn2)c1 (configuration not stated)	4.5	-1.4	1.7	-1.6	0.0
COc1ccc(C(=O)Oc2cccnc2)cc1	-31.5*	0.8	3.7	-5.2	-0.4
O=[N+]([O-])c1ccccc1-c1ccc(CN2CCN(c3ccccc3)CC2)o1	-32.6*	0.3	-5.3	-8.8	0.2
CCOc1cc(CNC2CCCC2)cc(Cl)c1OCc1ccc(F)cc1	-7.2	101.6*	24.5	42.1*	0.1
